Data reported in the supplement of paper PMC13380429.

Tested on: Vero E6 infected with SARS-CoV-2
Test: inhibition of SARS-CoV-2 cytopathic effect; higher = more antiviral protection, active = above 15
Conditions: 48 h

Measured: inhibition of SARS-CoV-2 cytopathic effect

Cn1cnc(N)c2ncnc1-2 [3-methyladenine]
inactive: 1 nM -3.13% | 8.33 nM -1.71% | 100 nM -2.68% | 833.33 nM -0.52% | 10000 nM -1.76%

CC(=O)Nc1ccc(O)cc1 [paracetamol]
inactive: 1 nM -0.44% | 8.33 nM 1.77% | 100 nM -0.22% | 833.33 nM 0.33% | 10000 nM -2.2%

O=C(NC(Cc1cc(=O)[nH]c2ccccc12)C(=O)O)c1ccc(Cl)cc1 (stereo not given) [rebamipide]
inactive: 1 nM -0.87% | 8.33 nM 2.6% | 100 nM 4.52% | 833.33 nM 2.91% | 10000 nM 1.77%

C=C(C)[C@@H]1CC=C(CO)CC1 [perillyl-alcohol]
inactive: 1 nM 2.64% | 8.33 nM -3.02% | 100 nM 2.99% | 833.33 nM 2.39% | 10000 nM -1.2%

COc1cc(N)c(Cl)cc1C(=O)N[C@@H]1CCN(CCCOc2ccc(F)cc2)C[C@@H]1OC (racemic) [cisapride]
inactive: 1 nM -0.68% | 8.33 nM -0.92% | 100 nM 1.02% | 833.33 nM 2.56% | 10000 nM -4.6%

COc1cc(Nc2nc3ccccc3nc2NS(=O)(=O)c2ccc(NC(=O)c3ccc(C)c(OC)c3)cc2)cc(OC)c1
inactive: 1 nM 1.14% | 8.33 nM 4.37% | 100 nM 1.01% | 833.33 nM -1.67% | 10000 nM 0.57%

OCCN1CCN(CCCN2c3ccccc3Sc3ccc(C(F)(F)F)cc32)CC1 [fluphenazine]
active: 10000 nM 20.5%
inactive: 1 nM -8.05% | 8.33 nM -7.65% | 100 nM -6.69% | 833.33 nM -9.7%
